Shown are actives, neighbours in structure and some others; about 0.24% of the full set was active somewhere.
mcGAS lum: cyclic GMP-AMP synthase inhibitors, mouse, primary biochemical chemiluminescence. 0.15% of 160,000 active. AID 1259399, 2018. recombinant cGAS, Kinase-Glo ATP depletion luminescence. Q8C6L5. inhibition, % at 12.5 µM
Target sequence (Q8C6L5 whole entry, looked up): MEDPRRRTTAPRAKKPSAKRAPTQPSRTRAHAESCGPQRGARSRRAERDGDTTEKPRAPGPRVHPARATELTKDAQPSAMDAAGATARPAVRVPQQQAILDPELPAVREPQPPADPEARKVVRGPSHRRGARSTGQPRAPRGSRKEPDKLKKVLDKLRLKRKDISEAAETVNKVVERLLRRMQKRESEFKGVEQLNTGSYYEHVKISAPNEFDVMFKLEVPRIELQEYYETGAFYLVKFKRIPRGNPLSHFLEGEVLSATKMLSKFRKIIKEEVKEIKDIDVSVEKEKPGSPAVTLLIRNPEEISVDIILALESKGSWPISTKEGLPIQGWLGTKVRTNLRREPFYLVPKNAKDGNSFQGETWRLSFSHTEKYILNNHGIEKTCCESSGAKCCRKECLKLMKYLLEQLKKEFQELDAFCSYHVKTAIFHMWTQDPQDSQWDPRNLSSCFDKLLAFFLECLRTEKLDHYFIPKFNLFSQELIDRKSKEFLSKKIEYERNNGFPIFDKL
NPYLR7 agonist: agonists of mosquito NPYLR7 receptor, primary screen, cell-based, Aedes aegypti, calcium fluorescence, mosquito biting behavior; Aedes aegypti neuropeptide Y-like receptor 7 (NPYLR7); HEK293T NPYLR7/Galpha15, GCaMP6s calcium fluorescence; activation, % at 10 µM; 0.15% of 270,000 active; AID 1259423, 2018; in the data active = activation above about 40%
hcGAS inh: Primary biochemical luminescence assay for human cyclic GMP-AMP synthase inhibitors. Q8N884. recombinant h-cGAS, ATP depletion, Kinase-Glo luminescence. inhibition, % at 12.5 µM. 0.081% of 290,000 active
A number is an active result; ! = a repeat was not active. Cut-off read from the data, not from the text of the source, unless noted: active = inhibition above about 40%; inactive = the rest.

For CCCCN1CCC(CCC(=O)c2cc(Cl)c(N)cc2OC)CC1 the results were NPYLR7 agonist inactive and hcGAS inh inactive.
`CC(C)(C)c1cnc(CSc2cnc(NC(=O)C3CCNCC3)s2)o1` gave mcGAS lum inactive, NPYLR7 agonist 60.1 and hcGAS inh inactive.
Screening CCOC(=O)c1c(S(=O)(=O)NCc2ccc(F)cc2Cl)n[nH]c1CC returned mcGAS lum inactive, NPYLR7 agonist inactive and hcGAS inh inactive.
For CCOC=C(C#N)c1nc(C)cs1 the results were NPYLR7 agonist 83.7 and hcGAS inh inactive.
Screening COCc1cc(C)nc(OCC(=O)N/N=C\c2cc(Br)c(O)c(Br)c2)c1C#N returned mcGAS lum inactive, NPYLR7 agonist inactive and hcGAS inh inactive.
Screening COc1cccc(-c2nc3ccc(Br)cn3c2NCc2ccccc2)c1 returned mcGAS lum 89!, NPYLR7 agonist inactive and hcGAS inh inactive.
For O=[N+]([O-])c1ccc(Sc2nnnn2-c2ccccc2)c([N+](=O)[O-])c1 the results were mcGAS lum 72, NPYLR7 agonist inactive and hcGAS inh inactive.
For O=C(c1cc(=O)c2ccccc2o1)N1CCN(Cc2nnnn2-c2ccccc2)CC1 the results were mcGAS lum inactive, NPYLR7 agonist inactive and hcGAS inh inactive.
Screening Cc1ccccc1OCC(=O)OCc1cc(-c2cc3ccccc3o2)on1 returned NPYLR7 agonist inactive and hcGAS inh inactive.
`CSc1ncc(CNCc2c(F)cccc2Cl)c(N2CCC(N3CCCCC3)CC2)n1` gave mcGAS lum inactive, NPYLR7 agonist inactive and hcGAS inh inactive.
For O=C(C1=NN(c2ccccc2)C2C(=O)N(c3ccccc3)C(=O)C12)c1ccccc1 (centres undefined) the results were mcGAS lum inactive, NPYLR7 agonist 65 and hcGAS inh inactive.
`Brc1c(Br)c(Br)c2[nH]cnc2c1Br` gave mcGAS lum inactive, NPYLR7 agonist inactive and hcGAS inh inactive.
`CC(NCC1CCC1)c1ccccc1` (centres undefined) gave NPYLR7 agonist inactive and hcGAS inh inactive.
C=c1occc1=C1NN=C(SCC(=O)c2cc(C)n(CC(F)(F)F)c2C)O1 was read as NPYLR7 agonist inactive and hcGAS inh inactive.
For COCCN=Cc1cc(I)cc(I)c1O the results were NPYLR7 agonist 50.9 and hcGAS inh 76.6.
For O=C(Oc1cccc2cccnc12)c1cc(Cl)ccc1Cl the results were mcGAS lum inactive, NPYLR7 agonist inactive and hcGAS inh inactive.
Screening CC(=O)Nc1cccc(NC(=O)CSc2nc3c(-c4ccccc4)c(C)nn3c(=O)[nH]2)c1 returned mcGAS lum inactive, NPYLR7 agonist inactive and hcGAS inh inactive.
O=C(CC1Sc2ccc(C(F)(F)F)cc2NC1=O)NC1CC1 (centres undefined) was read as NPYLR7 agonist inactive and hcGAS inh inactive.
For CCOc1cc(/C=C2/C(=N)N3C=CSC3=NC2=O)cc(Br)c1OC(=O)c1ccco1 the results were mcGAS lum inactive, NPYLR7 agonist inactive and hcGAS inh inactive.
COc1ccc(Nc2nc(Nc3ccc([N+](=O)[O-])cc3)nc(OC)n2)cc1 was read as mcGAS lum inactive, NPYLR7 agonist inactive and hcGAS inh inactive.
`CC(C)OC(=O)C(C(=O)C(F)(F)F)c1cc(NS(=O)(=O)c2ccccc2)ccc1O` (centres undefined) gave NPYLR7 agonist inactive and hcGAS inh inactive.
C#CCOCC(O)CN(Cc1ccc2c(c1)OCO2)Cc1cc(C)ccc1C (centres undefined) was read as mcGAS lum inactive, NPYLR7 agonist inactive and hcGAS inh inactive.
Screening Cc1nn(C)c(Cl)c1/C=C1/CCCc2c1nc1ccccc1c2C(=O)O returned mcGAS lum inactive, NPYLR7 agonist 56.8 and hcGAS inh inactive.
For COc1ccc(C=C2Oc3cc(O)ccc3C2=O)c(OC)c1 the results were NPYLR7 agonist inactive and hcGAS inh inactive.
Screening O=C(COc1ccccc1)N1CCCC(CNS(=O)(=O)c2cccs2)C1 (centres undefined) returned mcGAS lum inactive, NPYLR7 agonist 57! and hcGAS inh inactive.
For Cc1cnn(Cc2nnc(-c3ccc(Br)cc3)o2)c1 the results were NPYLR7 agonist inactive and hcGAS inh inactive.
Screening Nc1ccc(O)c(C(=O)O)c1 returned NPYLR7 agonist inactive and hcGAS inh inactive.
`C=CCn1cc(CN(C)Cc2cnn(-c3cccc(C)c3)c2)c(C)n1` gave NPYLR7 agonist inactive and hcGAS inh inactive.
For Cc1nc(C(C)C)sc1C(=O)N1CCCN(C)C2(CCN(C)CC2)C1 the results were mcGAS lum inactive, NPYLR7 agonist inactive and hcGAS inh inactive.
COc1ccc(CCNC(=O)c2ccccc2NS(=O)(=O)c2ccccc2F)cc1 was read as mcGAS lum inactive, NPYLR7 agonist inactive and hcGAS inh inactive.
`COc1cccc(C(=O)Nc2ccccc2C(=O)N2CCCCC2)c1` gave hcGAS inh inactive.
COc1ccc(C(=O)N=c2sccn2Cc2cccc(C(=O)NC3CC3)c2)cc1OC was read as NPYLR7 agonist inactive and hcGAS inh inactive.
Screening CC(=O)[C@]1(O)Cc2c(O)c3c(c(O)c2[C@@H](O[C@H]2C[C@H](N)[C@H](O)[C@H](C)O2)C1)C(=O)c1ccccc1C3=O returned mcGAS lum 96.1, NPYLR7 agonist 99.7 and hcGAS inh 68.6.
For Cc1cc(C)nc(SCc2cc(=O)c(OC(=O)Cc3ccc(F)cc3)co2)n1 the results were mcGAS lum 82, NPYLR7 agonist inactive and hcGAS inh inactive.
For CCN(CC)C(=O)COC(=O)c1cccc(N2CC(=O)C(c3nc4ccccc4s3)C2=N)c1 (centres undefined) the results were mcGAS lum inactive, NPYLR7 agonist inactive and hcGAS inh inactive.
For Cc1cc(C)nc(SCc2cc(=O)c(OC(=O)c3ccccc3Cl)co2)n1 the results were mcGAS lum inactive, NPYLR7 agonist inactive and hcGAS inh inactive.
Screening CC1(C#CC(=O)O)CC1(Cl)Cl (centres undefined) returned NPYLR7 agonist inactive and hcGAS inh inactive.
COc1cc(C)c(CN2CCN(Cc3nc4cc(Cl)ccc4c(=O)[nH]3)CC2)cc1OC was read as NPYLR7 agonist inactive and hcGAS inh inactive.
Screening Brc1c(Br)c(Br)c2n[nH]nc2c1Br returned mcGAS lum 84, NPYLR7 agonist inactive and hcGAS inh 41.
Screening O=c1cc(C(F)(F)F)c2ccc(O)cc2o1 returned mcGAS lum inactive, NPYLR7 agonist 57 and hcGAS inh inactive.
O=C1C(Sc2ncn[nH]2)=CC(=NS(=O)(=O)c2ccccc2)c2ccccc21 was read as mcGAS lum 51, NPYLR7 agonist inactive and hcGAS inh inactive.
Cc1ccc(Nc2nc(NCCN(C)C)nc3nccnc23)c(C)c1 was read as NPYLR7 agonist inactive and hcGAS inh inactive.
CNC(=O)c1cnc(/C=C/c2cc(OC)c3c(c2)OCCO3)s1 was read as NPYLR7 agonist inactive and hcGAS inh inactive.
CC(NCCC(c1ccccc1)c1ccccc1)c1ccccc1 (centres undefined) was read as mcGAS lum inactive, NPYLR7 agonist 59! and hcGAS inh inactive.

Screening data deposited in PubChem BioAssay by Fisher Drug Discovery Resource Center.
